Holding throughout (assay): NCI-60 one-dose screen, 48 h (100 = growth as untreated, 0 = no growth, -100 = all killed)
In assay [1] the test system is NCI-H23 lung. The following applies: 10 µM unless noted.
Assay [2] has as its system NCI-H226 lung. The following applies: 10 µM unless noted.
In assay [3] the test system is NCI-H322M lung. The following applies: 10 µM unless noted.
The subject of assay [4] is NCI-H460 lung. The following applies: 10 µM unless noted.
Assay [5] deals with HOP-92 NSCLC. As to conditions: 10 µM unless noted.
For assay [6], the system named is A549/ATCC NSCLC. The following applies: 10 µM unless noted.
The test system of assay [7] is 786-0 renal. As to conditions: 10 µM unless noted.
The subject of assay [8] is COLO 205 colon. The following applies: 10 µM unless noted.
For assay [9], the system named is HOP-62 NSCLC. The following applies: 10 µM unless noted.
Assay [10] has as its system NCI-H522 lung. As to conditions: 10 µM.

Molecules are shown by their SMILES. The panel holds about 83,000 compounds, 20% with a hit somewhere; the sample as a whole holds those more often.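 How to read the values: 0–100, growth inhibition (40 = 60% inhibited); 0, no net growth; -100 to 0, cell death (-40 = 40% of starting cells died; -100 = all dead).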 A number with no mark means an inactive call. The source made the active and inactive calls. The calls were made as follows: active = growth percent below 10; inactive = the rest.

As to `CC(=O)Nc1c(Cl)cc2c(c1Cl)Cc1cc([N+](=O)[O-])ccc1-2`, the growth in assay [1] was 88%; in assay [2], 85%; in assay [3], 94.9%; in [4], 81.3%; in [5], 53.3%; in assay [6] it was 74.5%. In addition, the growth is 77.9% in assay [7] and 103% in assay [8].
Turning to `CC(=O)c1ccc(NS(=O)(=O)c2ccc([N+](=O)[O-])cc2)cc1`, the growth in assay [1] is 105%; in assay [2], 99.4%; in [3], 121%; in [9], 87%; in [6], 95.5%; in assay [7], 105%. Further, the growth in [8] is 106%.
With `CCOC(=O)/C=C1/SC(=Nc2ccc(C#N)cc2)N(Cc2ccco2)C1=O`, the growth is 70.6% in [1]; 70.3% in assay [2]; 95.5% in assay [3]; 38.9% in [4]; 37.2% in [5]; 67.2% in [6]. Also, the results for the growth in assay [7] and in assay [8] were 34.6% and 50.2%, respectively.
For the compound `Cc1ccc(S(=O)(=O)N2CCN(C(=O)CSc3nc4ccc(C)cc4[nH]3)CC2)cc1`, the growth in [1] is 105%; in assay [2], 91.3%; in [9], 106%; in [4] it was 110%; in [5], 96.6%; in assay [10] it was 97.2%. The growth was 107% in assay [7] and 143% in assay [8].
For `CCSc1ncc(Br)c(Sc2nc(N)nc3nc[nH]c23)n1`, the growth in assay [1] was 37.9%; in assay [2], 65.4%; in [9], 31.8%; in assay [4] it was 46.6%; in [5], 31.6%; in assay [10], 59%. Besides, the growth is 33.6% in [7] and 110% in assay [8].
For the compound `CC1C(C)N(C(=O)CCl)c2ccccc2N1C(=O)CCl` (centres undefined), the growth in assay [1] is -61.1% (active); in assay [2], 13.7%; in assay [9], -67.3% (active); in assay [4], -37.3% (active); in [5] it was -40.7% (active); in assay [6], 38.4%. Moreover, the growth is -55.1% (active) in assay [7] and -70.6% (active) in [8].
`C[C@@H]1CN(c2nc3c(cc2F)c(=O)c(C(=O)O)cn3C(C)(C)C)C[C@H](C)N1`: the growth in [1] is 95.2%; in assay [2], 91%; in assay [9] it was 98.5%; in [5] it was 71.6%; in assay [6], 99.9%; in assay [7], 112%. In assay [8], the growth was 110%.
Regarding `C=C1CCC2C(C)(COC(=O)CC)C(OC(=O)CC)CCC2(C)C1C/C=C1/C(=O)OCC1OC(=O)CC` (centres undefined), the growth was 57.4% in [1]; -18.3% (active) in assay [2]; -17.7% (active) in [9]; 79.6% in [4]; -9.73% (active) in assay [5]; 46.1% in assay [6]. Further, the growth is -97.4% (active) in assay [7] and -28.1% (active) in [8].
As for `C(#Cc1ccccc1C#Cc1ccccn1)c1ccc(OCCCCCCOc2ccc(C#Cc3ccccc3C#Cc3ccccn3)cc2)cc1`, the growth in [1] was 57.3%; in assay [2], 67.3%; in assay [9], 38.2%; in assay [4] it was 19.9%; in assay [5], 9.48% (active); in assay [6] it was 25.3%. Further, the values for the growth in assay [7] and in [8] were 29.3% and 120%, respectively.
As for `COC(=O)[C@H](Cc1cn(C)cn1)NC(=O)[C@H](C)NC(=O)Nc1cc(C(F)(F)F)cc(C(F)(F)F)c1`, the growth is -60.9% [100 µM] (active) in assay [1]; -33.9% [100 µM] (active) in assay [2]; -95.3% [100 µM] (active) in assay [9]; -34.3% [100 µM] (active) in assay [4]; -95.3% [100 µM] (active) in assay [5]; -25% [100 µM] (active) in assay [6]. Besides, the growth is -80.8% [100 µM] (active) in assay [7] and -92% [100 µM] (active) in assay [8].
With `Cc1ccc(NC(=O)c2sc3nc4c(cc3c2N)C(=O)CCC4)cc1`, the growth in [1] was 64.9%; in [2], 83.7%; in [9], 114%; in assay [4], 29%; in assay [5] it was 48.1%; in assay [6], 37%. The growth was 94.5% in [7] and 23.9% in assay [8].
Take `CCOC(=O)N1CCC(N=C2CSc3nnc(-c4cc(C(F)(F)F)cc(C(F)(F)F)c4)n3N2)CC1`: the growth was 15.3% in [1]; 29.4% in assay [2]; -4.27% (active) in [9]; 18.2% in assay [4]; 19.9% in assay [5]; 21.5% in [6]. Moreover, the growth in assay [8] is -9.91% (active).
For `COc1ccc(C2=NN(C(C)=O)C(c3c(C)nn(-c4ccccc4)c3N3CCOCC3)C2)cc1` (centres undefined), the growth in assay [1] was 100%; in [2], 92.1%; in assay [9], 87.9%; in assay [4], 98.7%; in assay [5], 86.9%; in assay [6] it was 85.5%. Also, the growth in assay [7] was 93%; in assay [8], 90.9%.
As for `O=C(CNC(=O)c1cccc2ccccc12)Nc1ccccc1Cc1ccccc1`, the growth in assay [1] is 52.1% [5 µM]; in assay [2], 72.3% [5 µM]; in assay [9], 36.4% [5 µM]; in assay [4] it was 17.9% [5 µM]; in assay [5], 53.5% [5 µM]; in assay [6], 27% [5 µM]. The growth was 45.3% [5 µM] in [7] and 29.4% [5 µM] in assay [8].
As to `C/C(=C\CCc1ccoc1)CC/C=C(\C)CCCC1COC(=O)C1` (centres undefined), the growth in assay [1] is 106%; in assay [2] it was 104%; in assay [9], 96.9%; in [5], 88%; in assay [6], 97%; in assay [7] it was 101%. Moreover, the growth in assay [8] is 109%.
For the compound `COc1cccc(N2CCN(c3cccc(C)n3)CC2)c1`, the growth in [1] is 103%; in assay [2], 105%; in assay [9], 87.7%; in assay [4] it was 117%; in assay [5], 79.2%; in assay [6] it was 95.6%. Besides, the growth is 99.6% in [7] and 123% in assay [8].
As for `NC(=O)c1cc(Br)cc(Br)c1NS(=O)(=O)c1ccccc1`, the growth in [1] is 100%; in assay [2], 95.3%; in assay [9], 98%; in assay [4], 102%; in [5], 93.6%; in assay [10] it was 100%. Moreover, the results for the growth in assay [7] and in assay [8] were 108% and 101%, respectively.
Take `O=c1[nH]c(SCc2ccccc2)nc2nc(Nc3ccc(NC(=S)Nc4ccccc4)cc3)nc(-c3ccc(O)cc3O)c12`: the growth in assay [1] is 97.3%; in assay [2] it was 93.2%; in assay [9], 102%; in [4], 103%; in assay [5] it was -2.6% (active); in assay [6], 105%. Besides, the growth is 94.7% in assay [7] and 98.2% in assay [8].
For the compound `Cc1cc(Cl)ccc1Nc1nc(C(F)(F)F)ccc1C(=O)N/N=C/c1ccc(Cl)cc1`, the growth in [1] is 5.4% (active); in [2] it was 7.79% (active); in [3], -1.86% (active); in [4], -5.33% (active); in assay [5], -24.1% (active); in [7], -45% (active). Also, in assay [8], the growth is -18.7% (active).
As to `CCCCCCCC[Si](OCC)(OCC)OCC`, the growth in assay [1] is 98.2%; in assay [2], 96.1%; in assay [9], 101%; in assay [4], 107%; in [6], 102%; in assay [7], 99.3%. For the same compound, the growth in [8] is 108%.
For the compound `Cc1cc(=O)oc2cc(OCCn3c(C)nn(-c4ccc(Cl)cc4)c3=O)ccc12`, the growth is 45.8% in assay [1]; 50.1% in assay [2]; 27.4% in [9]; 17.2% in [4]; 47.4% in assay [5]; 30.2% in assay [6]. For the same compound, the growth in assay [7] is 32.9%; in [8] it was 10.6%.
`Clc1ccc2c(c1)C(Br)c1cc(Cl)cc(Cl)c1-2` (centres undefined): the growth in [1] is 14.8%; in assay [2], 14.4%; in assay [3], 81.4%; in assay [4] it was 99.9%; in assay [6], 98.4%; in assay [7], 84.9%. Also, the growth in [8] is 103%.
On to `O=C1OC2(c3ccccc31)c1ccccc1-c1ccccc12`, for which the growth is 89.6% in assay [1]; 95.8% in assay [2]; 106% in assay [4]; 96.9% in assay [5]; 72.4% in assay [6]; 86.2% in assay [7]. In [8], the growth was 81.7%.
As for `CC1CN(C2CCCCC2)C(=O)NC1=O` (centres undefined), the growth is 114% in assay [1]; 101% in assay [2]; 108% in assay [9]; 114% in assay [4]; 92% in assay [5]; 104% in assay [6]. Besides, the growth in [7] was 110%; in assay [8], 101%.
Take `COc1cnc2c(c1)C(=O)c1c-2n(CCCNC2=NCCS2)c(=O)c2cc(F)ccc12`: the growth in [1] is 6.62% (active); in [2], 3.93% (active); in assay [3], 46.6%; in assay [4], -43.8% (active); in assay [6], 9.29% (active); in assay [7], -90.5% (active). Also, the growth in assay [8] is 22.1%.
On to `O=c1oc2c(cc1-c1ccc([N+](=O)[O-])cc1)C(O)Oc1ccccc1-2` (centres undefined), for which the growth in [1] was 89.3%; in [2], 101%; in assay [9], 98.1%; in assay [5], -13.6% (active); in assay [6], 78.7%; in [7], 98%. In [8], the growth was 93.5%.
Regarding `CC[C@@H](c1ccc(O)c(O)c1)[C@@H](CC)c1ccc(O)c(O)c1`, the growth was 96.6% in [1]; 105% in assay [2]; 106% in assay [9]; 69.6% in [5]; 107% in [6]; 100% in assay [7]. Also, in assay [8], the growth was 9.38% (active).
For the compound `O=Cc1ccccc1C(=O)O`, the growth was 100% in [1]; 100% in assay [2]; 96.7% in [9]; 99.5% in assay [4]; 101% in [5]; 97.4% in [7]. The growth in assay [8] is 112%.
Turning to `O=C(O)CCNS(=O)(=O)c1ccc(-c2ccccc2)cc1`, the growth is 98.4% in assay [1]; 92% in assay [2]; 103% in assay [9]; 114% in [4]; 83.9% in [5]; 98.4% in assay [10]. In addition, the growth was 106% in assay [7] and 111% in assay [8].
For the compound `O=C(c1ccc(N2CCOCC2)cc1[N+](=O)[O-])N1CCOCC1`, the growth in assay [1] is 97.2%; in assay [2], 97.9%; in [9], 94.8%; in [4] it was 116%; in [5], 94.3%; in assay [10], 94%. Also, the growth in [7] was 102%; in assay [8], 87.1%.
For the compound `O=C(Nc1ccc(Cl)cc1)Nc1nc2ccc(OC(F)(F)F)cc2o1`, the growth in [1] is 68.6%; in assay [2] it was 107%; in assay [9], 114%; in assay [4], 81.8%; in assay [5], 71.9%; in [6], 75.1%. For the same compound, the growth is 105% in assay [7] and 118% in assay [8].
In the case of `COC(=O)Nc1ccc2ccc3c(NC(=O)OC)ccc4ccc1c2c43` (tested in a mixture with another compound), the growth in [1] was 65%; in assay [2], 83.3%; in [9], 48.5%; in [4], 26.5%; in [5], 9.3% (active); in assay [6], 41.2%. The growth in assay [7] is 60%; in [8], 30.8%.

(Values after PubChem BioAssay (NCI).)
